SMILES strings stand for the structures. Compounds without any hit were thinned out: in the full panel of roughly 83,000, 20% have a hit.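 The endpoint reported here, percent growth, reads 100 for growth as untreated, 0 for no net growth and -100 for all cells dead.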 Values without a mark were called inactive. Active and inactive are the calls of the source. The calls were made as follows: active = growth percent below 10; inactive = the rest.

Some test systems named below: RPMI-8226 leukemia; OVCAR-8 ovarian; OVCAR-5 ovarian; OVCAR-4 ovarian; SK-OV-3 ovarian; IGROV1 ovarian; OVCAR-3 ovarian; HS 578T breast; NCI/ADR-RES ovarian; T-47D breast; BT-549 breast; MDA-MB-435 melanoma; SW-620 colon; MCF7 breast; HCC-2998 colon; KM12 colon; HCT-116 colon.
What all share (assay): NCI-60 one-dose screen, 48 h (100 = growth as untreated, 0 = no growth, -100 = all killed)
Holding throughout (settings): 10 µM unless noted

For the compound `CCCCn1c(=O)c(/C=C/C(=O)/C=C/c2ccc(O)c(OC)c2)cc2ccc(Cl)cc21`, the growth is -14.2% (active) in the test on RPMI-8226 leukemia; -4.03% (active) in the test with OVCAR-8 ovarian; 49.6% with OVCAR-5 ovarian; 26.1% with OVCAR-4 ovarian; 59.2% with SK-OV-3 ovarian; 6.29% (active) in the test on IGROV1 ovarian. The growth with OVCAR-3 ovarian is -26.2% (active); in the test with HS 578T breast it was 47.8%; in the test with NCI/ADR-RES ovarian, 14.8%; in the test on T-47D breast it was 25.3%; with BT-549 breast, 11.4%; with MDA-MB-435 melanoma, 2.81% (active). Also, the growth was 16.1% with SW-620 colon, 46.3% in the test with MCF7 breast, 33.3% in the test on HCC-2998 colon and 6.78% (active) with KM12 colon.

For `COCCOCCOCc1n(Cc2ccc3ccccc3n2)c2ccccc2[n+]1Cc1ccc2ccccc2n1`, the growth was 1.07% (active) with RPMI-8226 leukemia; 19.9% in the test on OVCAR-8 ovarian; 40.6% in the test with OVCAR-5 ovarian; 15.4% in the test on OVCAR-4 ovarian; 21.3% in the test on SK-OV-3 ovarian; 20.2% with IGROV1 ovarian. The growth was 7.54% (active) in the test on OVCAR-3 ovarian; 47.1% in the test with HS 578T breast; 102% in the test with NCI/ADR-RES ovarian; -4.32% (active) in the test on T-47D breast; 9.81% (active) in the test on BT-549 breast; 11% with MDA-MB-435 melanoma. For the same compound, the growth in the test with SW-620 colon is 36.2%; in the test with MCF7 breast it was 9.35% (active); with HCT-116 colon it was 18.9%; with HCC-2998 colon it was 23.2%; in the test on KM12 colon, 12%.

In the case of `CC(=O)c1c(OCC#N)ccc2c(C)cc(=O)oc12`, the growth with RPMI-8226 leukemia is 80%; with OVCAR-8 ovarian, 124%; with OVCAR-5 ovarian, 114%; with OVCAR-4 ovarian it was 107%; in the test on SK-OV-3 ovarian, 110%; in the test on IGROV1 ovarian, 116%. Moreover, the growth in the test with OVCAR-3 ovarian is 120%; in the test on HS 578T breast it was 106%; with NCI/ADR-RES ovarian, 118%; in the test on T-47D breast it was 97.9%; in the test on BT-549 breast, 118%; in the test on MDA-MB-435 melanoma it was 107%. For the same compound, the growth with SW-620 colon was 96.8%; with MCF7 breast it was 99.2%; in the test on HCT-116 colon, 101%; with HCC-2998 colon, 109%; in the test on KM12 colon it was 107%.

Regarding `COC(=O)/C=C1\SC(=Nc2cccc(OC)c2)N(CCc2c[nH]c3ccccc23)C1=O`, the growth with RPMI-8226 leukemia is 19.6%; in the test on OVCAR-8 ovarian, 52.3%; in the test with OVCAR-5 ovarian, 96%; in the test on OVCAR-4 ovarian, 69.7%; with SK-OV-3 ovarian, 72.4%; with IGROV1 ovarian it was 71.7%. Also, the growth with OVCAR-3 ovarian is 57%; in the test with HS 578T breast, 81%; in the test with NCI/ADR-RES ovarian, 62.9%; in the test on T-47D breast it was 46.1%; in the test with BT-549 breast, 52.3%; in the test on MDA-MB-435 melanoma it was 62.5%. Further, the growth in the test on SW-620 colon was 78.2%; in the test on MCF7 breast, 25.8%; with HCC-2998 colon it was 97%; in the test on KM12 colon, 48.3%.

Regarding `COc1ccc(-c2nc(C#N)c(NCC(c3ccc(Cl)cc3)N3CCCCC3)o2)cc1` (centres undefined), the growth was 85.6% with RPMI-8226 leukemia; 101% with OVCAR-8 ovarian; 96% in the test on OVCAR-5 ovarian; 87.5% in the test on OVCAR-4 ovarian; 109% in the test on SK-OV-3 ovarian; 85.8% in the test on IGROV1 ovarian. For the same compound, the growth in the test with OVCAR-3 ovarian was 95.1%; with HS 578T breast, 97.3%; with NCI/ADR-RES ovarian it was 87.1%; in the test with T-47D breast, 94.8%; with BT-549 breast, 106%; in the test on MDA-MB-435 melanoma it was 77.1%. Besides, the growth in the test on SW-620 colon was 97.5%; with MCF7 breast, 80.6%; in the test with HCC-2998 colon, 107%; in the test with KM12 colon, 84.9%.

Consider `c1ccc2nc(N3CCOCC3)c(N3CCCCC3)nc2c1`, for which the growth was 96.9% in the test with RPMI-8226 leukemia; 102% in the test on OVCAR-8 ovarian; 105% in the test with OVCAR-5 ovarian; 97.6% with OVCAR-4 ovarian; 101% in the test with SK-OV-3 ovarian; 107% with IGROV1 ovarian. In addition, the growth was 103% in the test on OVCAR-3 ovarian; 96.9% in the test with HS 578T breast; 100% in the test with NCI/ADR-RES ovarian; 75.9% in the test with T-47D breast; 109% with BT-549 breast; 106% in the test with MDA-MB-435 melanoma. Further, the growth in the test with SW-620 colon is 104%; with MCF7 breast, 93.8%; in the test with HCC-2998 colon, 103%; in the test on KM12 colon it was 101%.

For the compound `O=C(Nc1cc(Nc2ncccc2-c2ncnc3nc[nH]c23)ccc1F)c1cc(C(F)(F)F)cc(C(F)(F)F)c1`, the growth with RPMI-8226 leukemia was -13% (active); in the test on OVCAR-8 ovarian, -9.42% (active); with OVCAR-5 ovarian, -41% (active); with OVCAR-4 ovarian, -48.5% (active); in the test on SK-OV-3 ovarian, -18% (active); with IGROV1 ovarian, 2.77% (active). The growth with OVCAR-3 ovarian is -1.23% (active); in the test with HS 578T breast it was -19.1% (active); in the test with NCI/ADR-RES ovarian, -20.8% (active); in the test on T-47D breast, 11.1%; in the test on BT-549 breast it was -25.2% (active); in the test on MDA-MB-435 melanoma, 6.76% (active). The growth in the test on SW-620 colon is 13.1%; in the test with MCF7 breast, -2.67% (active); in the test with HCC-2998 colon, -83.4% (active); in the test with KM12 colon it was -55.9% (active).

For `COc1cc(-c2cn(-c3ccc(Cl)c(Cl)c3)c(=O)[nH]2)cc(OC)c1OC`, the growth in the test with RPMI-8226 leukemia was 99.3%; in the test with OVCAR-8 ovarian, 95.1%; with OVCAR-5 ovarian, 87.6%; with OVCAR-4 ovarian, 98.9%; with SK-OV-3 ovarian it was 88.3%; in the test with IGROV1 ovarian it was 136%. In addition, the growth is 99.5% in the test with OVCAR-3 ovarian; 95.3% with HS 578T breast; 95.5% in the test on NCI/ADR-RES ovarian; 90.1% with T-47D breast; 102% with BT-549 breast; 96.4% in the test with MDA-MB-435 melanoma. In addition, the growth was 109% in the test on SW-620 colon; 87.7% in the test on MCF7 breast; 78.7% with HCT-116 colon; 99.9% in the test on HCC-2998 colon; 90.8% in the test on KM12 colon.

Consider `Nn1c(SCC(=O)Nc2ccc(Cl)cc2)nnc1-c1cc(F)c(Cl)cc1Cl`, for which the growth in the test with RPMI-8226 leukemia was 76.8%; with OVCAR-8 ovarian it was 89.9%; with OVCAR-5 ovarian it was 66.5%; in the test on OVCAR-4 ovarian it was 85.9%; in the test with SK-OV-3 ovarian, 89.9%; in the test on IGROV1 ovarian, 89.9%. The growth with OVCAR-3 ovarian was 84.2%; in the test with HS 578T breast, 99.7%; with NCI/ADR-RES ovarian, 93.5%; in the test with T-47D breast it was 67.3%; in the test on BT-549 breast it was 114%; in the test on MDA-MB-435 melanoma, 97.3%. The growth was 92% in the test on SW-620 colon, 72.3% in the test on MCF7 breast, 93.2% with HCC-2998 colon and 72.8% in the test with KM12 colon.

With `Cc1nnc(/N=C2\NC(=O)/C(=C/c3ccc(N(C)C)cc3)S2)s1`, the growth was 58.9% in the test on RPMI-8226 leukemia; 78.6% in the test with OVCAR-8 ovarian; 99.9% with OVCAR-5 ovarian; 75.4% in the test on OVCAR-4 ovarian; 72% with SK-OV-3 ovarian; 60% in the test on IGROV1 ovarian. The growth in the test with OVCAR-3 ovarian was 45.4%; in the test on HS 578T breast, 85.6%; with NCI/ADR-RES ovarian it was 52.2%; with T-47D breast, 73.6%; in the test with BT-549 breast, 67.4%; with MDA-MB-435 melanoma, 9.37% (active). In addition, the growth in the test with SW-620 colon was 66.9%; in the test with MCF7 breast, 53.4%; in the test on HCT-116 colon it was 54.6%; in the test on HCC-2998 colon it was 85.5%; with KM12 colon it was 46.1%.

The record behind these values is PubChem BioAssay (NCI).
